Values joined by “and” are separate entries in the source; they are usually repeats but may differ in a detail not shown here. Equal values may be shown once. Records with an inconclusive call do not appear. More than one record can exist for a structure, and the calls need not agree. A number with no mark means an inactive call. Active and inactive are the calls of the source. The call rests on the fitted dose curve; in most records, active means well fitted inhibition curve with a large enough effect; inconclusive means small, poorly fitted or top-dose-only effect; inactive means flat fitted curve, though single readings scatter. Non-standard residues stand in square brackets, D forms with d. Residues, ends and D or L forms follow the SMILES beside them. Orn = NCCC[C@H](N)C(=O)O

One test concerns KB-3-1. Put plainly: Cytotoxic Profiling of Annotated Libraries Using Quantitative High-Throughput Screening (AID 1296008). On max response: on the % scale 0 is the no-effect control and ±100 the full control effect. To be noted: Five cell lines viability, CellTiter-Glo ATP luminescence, 48-72 h; max response: active compounds read low. The essentials:
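Cytotoxicity was measured as CellTiter-Glo ATP luminescence, read after 10 min at room temperature. Compound treatment of the cells lasted 48 or 72 hr at 37 degrees Celsius in a qHTS format.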
(In general: In ATP-based viability assays light output follows the ATP content of the culture.)

A further test relates to SC27B. The test can be described thus: qHTS profiling for inhibitors of Plasmodium falciparum proliferation (AID 504749). To be noted: P. falciparum in erythrocytes, SYBR Green DNA, 72 h; series mostly up to 28.7 µM. In a few lines:
(§1)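 SYBR Green fluorescence of parasite DNA, read after lysis and overnight dark incubation, measured growth over 72 h in erythrocyte culture at 0.3% parasitemia and 2.5% hematocrit. Data normalised to DMSO and 0.29 uM artemisinin, with plate-drift correction.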
(Quantitative high-throughput screening tests each substance at several concentrations.)

A further test deals with TAB109. The test is described as above. To be noted: P. falciparum in erythrocytes, SYBR Green DNA, 72 h; series mostly up to 28.7 µM. The essentials: as §1
The subject of a further test is TAB113. Described as above. To be noted: P. falciparum in erythrocytes, SYBR Green DNA, 72 h; series mostly up to 28.7 µM. In a few lines:
as §1

The next test deals with TAB165. Described as above. To be noted: P. falciparum in erythrocytes, SYBR Green DNA, 72 h; series mostly up to 28.7 µM. In a few lines:
as §1

The next test has as its system W2. The test is described as above. As to conditions: P. falciparum in erythrocytes, SYBR Green DNA, 72 h; series mostly up to 28.7 µM. In a few lines:
as §1
Further: nearly all actives have a fitted effect of over 60% in size.
Potency means the concentration at half of the fitted maximal effect.

As to `COc1cc2c(cc1O)CCN[C@]21CS[C@@H]2c3c(OC(C)=O)c(C)c4c(c3[C@H](COC1=O)N1[C@@H]2[C@H]2c3c(cc(C)c(OC)c3O)C[C@@H]([C@@H]1O)N2C)OCO4`, the Potency in the test with KB-3-1 was 5.2 nM (active) and 28.2 nM (active).

For the compound `OCCO[C@@H]1[C@@H](O)[C@H](O)[C@@H](CO)O[C@@H]1O`, the max response with KB-3-1 was 22%.

In the case of `CCCC(=O)Nc1ncnc2c1ncn2[C@@H]1O[C@@H]2COP(=O)(O)O[C@H]2[C@H]1OC(=O)CCC`, the max response with KB-3-1 is -5.3%.

As for `CCC(=O)OCC(=O)[C@@]1(OC(=O)CC)[C@H](C)C[C@H]2[C@H]3[C@H]([C@@H](O)C[C@@]21C)[C@@]1(C)C=CC(=O)C=C1C[C@H]3Cl`, the max response with KB-3-1 was 31.3%.

Turning to `CC(=O)O[C@]1(C(C)=O)CC[C@H]2[C@@H]3CCC4=CC(=O)CC[C@]4(C)[C@@]3(F)[C@@H](O)C[C@@]21C`, the max response in the test on KB-3-1 was 28.7%.

Consider `CC(C)C[C@@H]1NC(=O)[C@H](CCCN)NC(=O)[C@H](C(C)C)NC(=O)[C@@H]2CCCN2C(=O)[C@@H](Cc2ccccc2)NC(=O)[C@H](CC(C)C)NC(=O)[C@H](CCCN)NC(=O)[C@H](C(C)C)NC(=O)[C@@H]2CCCN2C(=O)[C@@H](Cc2ccccc2)NC1=O` (cyclo(V[Orn]L[dF]PV[Orn]L[dF]P)), for which the Potency with KB-3-1 is 0.82 µM (active).

For `CC[C@@H](C(=O)[C@@H](C)[C@@H](O)[C@H](C)CCc1ccc(C)c(O)c1C(=O)O)[C@H]1O[C@](CC)([C@H]2CC[C@](O)(CC)[C@H](C)O2)C[C@@H]1C`, the max response in the test with KB-3-1 is 10.1%.

Regarding `COc1ccc(C[C@@H](C)NC[C@H](O)c2ccc(O)c(NC=O)c2)cc1`, in the test with KB-3-1, the max response is 2.59%.

`CN(C)CC/C=C1/c2ccccc2CSc2ccccc21`: the max response in the test with KB-3-1 is -13.6%.

For the compound `CCCCC(CC)COC(=O)CC(C(=O)OCC(CC)CCCC)S(=O)(=O)O` (stereo unspecified), the max response with KB-3-1 is -3.48% and -14.8%.

`CN1CCC(CN2c3ccccc3Sc3ccccc32)C1` (stereo unspecified): in the test with KB-3-1, the max response was -8.09%.

With `CC(C)NCC1CCc2cc(CO)c([N+](=O)[O-])cc2N1` (stereo unspecified), the max response in the test on KB-3-1 was 2.46%.

Consider `CC1(C)C(C=C(Cl)Cl)C1C(=O)OCc1cccc(Oc2ccccc2)c1` (stereo unspecified), for which the Potency result in the test on SC27B, in the test with TAB109, in the test with TAB113 and in the test with TAB165 was “inactive” throughout. Also, the max response with KB-3-1 was -12.6%.

`CC(=O)N[C@@H](CC(=O)N[C@@H](CCC(=O)O)C(=O)O)C(=O)O`: in the test on KB-3-1, the max response was -12.8%.

As to `COC(=O)[C@H]1[C@H]2C[C@@H]3c4[nH]c5ccccc5c4CCN3C[C@H]2C[C@@H](OC(=O)c2cc(OC)c(OC)c(OC)c2)[C@@H]1OC`, the Potency with SC27B was 355 nM (active); in the test on TAB109, 398 nM (active); in the test on TAB113, 282 nM (active); in the test on TAB165, 178 nM (active); with W2 it was 151 nM (active); in the test on KB-3-1, 7.31 µM (active). In addition, the max response in the test with KB-3-1 is -19.2%.

Regarding `O=C(O)C1CCCN1` (stereo unspecified), the max response with KB-3-1 was 3.27%.

For `CO[C@H]1C=CO[C@@]2(C)Oc3c(C)c(O)c4c(O)c(c5c(nc6cc(C)ccn65)c4c3C2=O)NC(=O)/C(C)=C\C=C[C@H](C)[C@H](O)[C@@H](C)[C@@H](O)[C@@H](C)[C@H](OC(C)=O)[C@@H]1C`, the max response in the test on KB-3-1 is 5.41%.

For the compound `C=C(NC(=O)C(=C)NC(=O)c1csc(C2=N[C@@H]3c4csc(n4)[C@H]4NC(=O)c5csc(n5)[C@H]([C@](C)(O)[C@@H](C)O)NC(=O)[C@H]5CSC(=N5)C(=CC)NC(=O)C([C@@H](C)O)NC(=O)c5csc(n5)[C@]3(CC2)NC(=O)[C@H](C)NC(=O)C(=C)NC(=O)[C@H](C)NC(=O)C([C@@H](C)CC)NC2C=Cc3c([C@H](C)O)cc(nc3C2O)C(=O)O[C@@H]4C)n1)C(N)=O` (stereo partly specified), the max response in the test on KB-3-1 was -16.7%.

`C[C@H](CCC(=O)O)[C@H]1CC[C@H]2[C@@H]3[C@H](O)C[C@@H]4C[C@H](O)CC[C@]4(C)[C@H]3CC[C@]12C`: the max response in the test with KB-3-1 was 0.682%.

`CCOC(=O)O[C@]1(C(=O)COC(=O)CC)CC[C@H]2[C@@H]3CCC4=CC(=O)C=C[C@]4(C)[C@H]3[C@@H](O)C[C@@]21C`: the max response in the test on KB-3-1 was 0.126%.

Turning to `CC(=O)OCC(=O)[C@@]12OC3(CCCC3)O[C@@H]1C[C@H]1[C@@H]3CCC4=CC(=O)C=C[C@]4(C)[C@@]3(F)[C@@H](O)C[C@@]12C`, the max response in the test with KB-3-1 is -4.92%.

Turning to `CO[C@@H]1[C@@H](O[C@@H]2O[C@H](C)[C@@H](O[C@H]3C[C@@](C)(O)[C@@H](OC(=O)CC(C)C)[C@H](C)O3)[C@H](N(C)C)[C@H]2O)[C@@H](CC=O)C[C@@H](C)C(=O)/C=C/C2OC2C[C@@H](C)OC(=O)C[C@H]1OC(C)=O` (stereo partly specified), in the test on KB-3-1, the max response is 20.2%.

Consider `CC(C)N=c1cc2n(-c3ccc(Cl)cc3)c3ccccc3nc-2cc1Nc1ccc(Cl)cc1`, for which the Potency result with SC27B, in the test on TAB109, in the test with TAB113 and with TAB165 was “inactive” in each case. The max response in the test with KB-3-1 was 6.76%.

With `N[C@H](C(=O)O)[C@@H]1CC(Cl)=NO1`, the Potency with KB-3-1 was 20.6 µM (active).

For `CC(=O)Oc1c(C)cc(OCC(O)CNC(C)C)c(C)c1C` (stereo unspecified), the Potency result with SC27B, in the test on TAB109, with TAB113 and with TAB165 was “inactive” each time. Further, the max response with KB-3-1 was 4.82%.

Regarding `C=CC1=C(C)C2=CC3=NC(=C(CC(=O)[O-])C4=NC(=C(C)C4=C([O-])[O-])C=c4[n-]c(c(C)c4CC)=CC1=N2)C(CCC(=O)[O-])C3C.[Cu+2].[Na+].[Na+].[Na+]` (stereo unspecified), in the test with KB-3-1, the max response is -6.08%.

With `CCCCC(C)(O)C/C=C/[C@H]1[C@H](O)CC(=O)[C@@H]1CCCCCCC(=O)OC` (stereo partly specified), the Potency entry in the test with SC27B, with TAB109, with TAB113 and in the test with TAB165 was “inactive” throughout. Moreover, the max response with KB-3-1 is 3.19%.

Take `CCCC(=O)O[C@]1(C(=O)COC(C)=O)CC[C@H]2[C@@H]3C[C@H](F)C4=CC(=O)C=C[C@]4(C)[C@@]3(F)[C@@H](O)C[C@@]21C`: the max response in the test on KB-3-1 is 20.2%.

For `CC(C)C(=O)OCC(=O)[C@@]12O[C@H](C3CCCCC3)O[C@@H]1C[C@H]1[C@@H]3CCC4=CC(=O)C=C[C@]4(C)[C@H]3[C@@H](O)C[C@@]12C`, the max response in the test on KB-3-1 was -5.72%.

On to `CC(=O)OCC(=O)[C@@]1(O)CC[C@H]2[C@@H]3C[C@H](C)C4=CC(=O)C=C[C@]4(C)[C@H]3[C@@H](O)C[C@@]21C`, for which the max response in the test with KB-3-1 was 15.9%.

Regarding `CC(Oc1ccccc1)C(=O)N[C@@H]1C(=O)N2[C@@H]1SC(C)(C)[C@@H]2C(=O)O` (stereo partly specified), the max response in the test on KB-3-1 is -0.849%.

With `Cc1cc(CC(C)CC(C)(C)C)n(O)c(=O)c1` (stereo unspecified) (tested in a mixture with another compound), the max response with KB-3-1 was 29.3%.

For `CC1(C)O[C@@H]2C[C@H]3[C@@H]4CCC5=CC(=O)C=C[C@]5(C)[C@H]4[C@@H](O)C[C@]3(C)[C@]2(C(=O)CO)O1`, the max response in the test on KB-3-1 is -0.986%.

With `CC1(C)S[C@@H]2[C@H](NC(=O)Cc3ccccc3)C(=O)N2[C@H]1C(=O)O`, the max response in the test with KB-3-1 was -8.27%.

For the compound `CCCCC(=O)OCC(=O)[C@]1(O)Cc2c(O)c3c(c(O)c2[C@@H](O[C@H]2C[C@H](NC(=O)C(F)(F)F)[C@H](O)[C@H](C)O2)C1)C(=O)c1c(OC)cccc1C3=O`, in the test with KB-3-1, the Potency is 8.2 µM (active).

Turning to `C[C@]12C=CC(=O)N[C@@H]1CC[C@@H]1[C@@H]2CC[C@]2(C)[C@@H](C(=O)Nc3cc(C(F)(F)F)ccc3C(F)(F)F)CC[C@@H]12`, the max response in the test on KB-3-1 was 5.03%.

Turning to `CC(=O)N(CC(C)C(=O)O)c1c(I)cc(I)c(N)c1I` (stereo unspecified), the max response in the test with KB-3-1 was -8.47%.

As for `CC(O)CO` (stereo unspecified), the Potency entry with SC27B, with TAB109, in the test on TAB113, in the test on TAB165 and in the test on W2 was “inactive” each time. In addition, the max response with KB-3-1 is -18.9%.

On to `C=CCSSSCC=C`, for which the Potency entry with SC27B, with TAB109, with TAB113, with TAB165 and in the test with W2 was “inactive” in each case. Besides, the max response in the test with KB-3-1 is -7.72%.

Values taken from PubChem BioAssay (NCATS).
